The list is not random: actives were taken first. Their share in the collection is about 10%.
Luc counter – Counterscreen for Luciferase (Kinase-Glo TM) Inhibition | Kinase-Glo luciferase, ATP luminescence, 8 min | AID 1379, 2008 | Luciferin 4-monooxygenase (Photuris pensylvanica), Q27757 | 200,000 compounds, 0.28% hits | Potency, µM (series often up to 38.3 µM), hits mostly inhibitors; active = well fitted inhibition curve with a large enough effect; inconclusive = small, poorly fitted or top-dose-only effect; also: nearly all actives have a fitted effect of over 60% in size
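Compounds were added to a substrate mix at pH 7.2 (50 mM imidazole, 10 uM ATP, within the enzyme's linear range), followed by Kinase-Glo detection reagent; luminescence was measured after 8 minutes at ambient temperature.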
Lamin A splicing – qHTS Assay for Modulators of Lamin A Splicing; Potency, µM (doses to about 46.1 µM), usual class: inhibitors; HeLa LMNA splicing GFP/RFP minigene ratio, 48 h; AID 1487, 2009; 200,000 compounds, 0.01% hits; active = well fitted inhibition curve with a large enough effect in the signal ratio, with a control signal flat, not every such curve was filed as active; inconclusive = small, poorly fitted or top-dose-only effect, or effect the other way, or a change in a side signal; the % refers to the signal ratio
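S3 HeLa cells stably expressing lamin A-EGFP splicing minigene plus DsRed2, 600 cells/well, 48 h compound exposure at 37C. Laser-scanning cytometry; analysed as GFP (500-530 nm)/RFP (575-640 nm) total intensity ratio; 0.5% DMSO vehicle.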
PNC assembly inh – High Content Assay for Compounds that inhibit the Assembly of the Perinucleolar Compartment | activity change (PNC), negative = inhibition, % at 10 µM | PC3M PTB-GFP, PNC prevalence imaging, 16 h; active compounds read low | 140,000 compounds, 3.1% hits;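 active = readout at or below -70, meaning at least 70% loss of cells showing the perinucleolar compartment, a nuclear body marking cancer cells; inconclusive = readout between -30 and a set limit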
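Compounds are pinned in duplicate onto adhered PC3M cells stably expressing GFP-tagged PTB and incubated 16 h at 37 C. Cells are then fixed, nuclei stained with Hoechst, and PNC-positive cells counted.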
HPGD inh – qHTS Assay for Inhibitors of HPGD (15-Hydroxyprostaglandin Dehydrogenase). purified HPGD, NADH fluorescence kinetic, PGE2 substrate. Potency, µM, hits mostly inhibitors. 150,000 compounds, 4.3% hits. AID 894, 2007
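NADH formation kinetics: reaction with 30 uM PGE2 and 1 mM NAD+ (final), 20 nM enzyme, Tris-HCl pH 8 with Tween 20, after 15 min compound preincubation at room temperature. Fluorescence change, last versus first of five reads.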
ALDH1A1 inh – qHTS Assay for Inhibitors of Aldehyde Dehydrogenase 1 (ALDH1A1). Purified ALDH1A1, NADH fluorescence, propionaldehyde substrate. Potency, µM (doses to about 75.3 µM), most hits filed as inhibitors. 220,000 compounds, 7.3% hits. AID 1030, 2008
Target sequence (P00352 whole entry, looked up): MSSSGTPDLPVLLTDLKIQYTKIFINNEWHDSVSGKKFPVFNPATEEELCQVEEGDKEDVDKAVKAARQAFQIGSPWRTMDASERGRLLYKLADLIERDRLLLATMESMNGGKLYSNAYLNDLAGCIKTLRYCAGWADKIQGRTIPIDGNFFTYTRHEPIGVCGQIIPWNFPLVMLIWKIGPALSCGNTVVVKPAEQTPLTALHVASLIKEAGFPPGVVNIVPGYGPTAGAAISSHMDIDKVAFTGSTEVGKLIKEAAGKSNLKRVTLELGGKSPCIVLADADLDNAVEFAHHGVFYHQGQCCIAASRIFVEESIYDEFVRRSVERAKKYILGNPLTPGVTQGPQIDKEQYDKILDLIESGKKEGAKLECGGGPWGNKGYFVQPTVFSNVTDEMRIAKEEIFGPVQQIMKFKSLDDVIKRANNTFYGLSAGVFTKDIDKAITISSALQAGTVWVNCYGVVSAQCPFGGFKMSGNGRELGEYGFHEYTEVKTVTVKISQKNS
Numbers stand for hits; 0 = inactive; ? = inconclusive; - = no result shown; [ ] = remark or other dose. Unless noted, calls follow the shape of the dose curve; as a rule, active = well fitted inhibition curve with a large enough effect (not every such curve was filed as active); inconclusive = small, poorly fitted or top-dose-only effect, or another doubt; inactive = no such curve, though single readings can be large or run the other way.

SMILES	Luc counter	Lamin A splicing	PNC assembly inh	HPGD inh	ALDH1A1 inh
Cc1cc(-c2n[nH]c(=S)n2/N=C/c2ccc(C)s2)n[nH]1	0	0	0	25µM	0
CCn1c(=O)cc(OCC(=O)NCc2ccco2)c2ccccc21	0	0	?	0	?
COc1ccc(/C=C2/SC(=O)N(CCC(=O)Nc3ccc(C)cc3)C2=O)cc1OC	0	0	0	0	0
CCC(=O)O[C@H]1C(O[C@@H]2C(C)[C@H](O[C@H]3C[C@@](C)(OC)C(O)C(C)O3)C(C)C(=O)OC(CC)[C@@](C)(O)C(O)[C@H](C)C(=O)C(C)C[C@]2(C)O)OC(C)CC1N(C)C (some centres undefined)	0	-	-	?	0
CC(C)CCCC(C)C1CCC2C3CC[C@H]4CC(=O)CC[C@@]4(C)C3CC[C@@]12C (some centres undefined)	0	?	-	0	0
C/C(CCN1CCCCc2nc(C)c(C)cc21)=N\OC[C@@H](O)COCc1ccco1	-	-	-	-	0[13.5 µM]
COCCn1c(=O)c(CCc2ccccc2)nc2cnc(N3CCN(C)CC3)nc21	0	-	-	?	?
Cc1cc(C)nc(-n2nc(C)cc2NC(=O)CN2CCc3ccccc3C2)n1	0	?	0	0	25µM
Cc1ccc(OCC(=O)Nc2cccc(C(=O)OCc3cc(=O)n4cc(C)sc4n3)c2)cc1	-	0	-	-	-
O=c1cc(CSc2nnnn2-c2ccccc2)nc(Nc2ccc(F)cc2)[nH]1	0	?	?	0	7.94µM
Oc1ccc(/C=N/NC2=NCCCCC2)cc1	0	0	0	?	18µM
COc1ccc(NC(=O)CNC(=O)c2cccs2)cc1Cl	0	-	-	-	0
Cc1ccc(NC(=O)C(=O)NCC(c2cccnc2)N2CCN(Cc3ccccc3)CC2)cc1Cl (centres undefined)	-	0	-	-	-
NNc1cc([N+](=O)[O-])cc2c1C(=O)N(Cc1ccccc1)S2=O (centres undefined)	0	0	-	-	14µM
Cc1cccc(C2(c3cccc(C)c3)CC2C(=O)Nc2ccc([N+](=O)[O-])cc2O)c1 (centres undefined)	0	?	0	18µM	0
CCOC(=O)Cn1c(=O)n(Cc2ccco2)c(=O)c2ccc(C(=O)NCCc3ccccc3)cc21	0	0	?	0	4µM
CCOC(=O)CCC(NC(=O)CCC(=O)NC(CCC(=O)OCC)C(=O)OCC)C(=O)OCC (centres undefined)	0	0	-134.0	0	0
COc1ccc(CNC(=O)c2ccc3c(=O)n(CCCN4CCCC4=O)c(=S)[nH]c3c2)cc1	0	0	-	-	28µM
O=C(COC(=O)c1cccs1)NCCC1=CCCCC1	0	0	?	18µM	0
Cc1ccc(-n2nc(C)c3c(C)cc(=O)n(CC(=O)NCc4ccc(OC(C)C)cc4)c32)cc1	-	0	-	-	-
CCNc1oc(-c2ccc(OC)cc2)nc1S(=O)(=O)c1ccc(Br)cc1	0	0	0	0	?
CSc1ccc(S(=O)(=O)Nc2ccc(OCC(=O)N3CCOCC3)cc2)cc1	0	0	-	-	12.6µM
COc1ccc(N(C)C2=NS(=O)(=O)c3ccccc32)cc1	0	0	-101.2	0	0
O=C(CSc1nnc(COc2cccc3ccccc23)o1)N1c2ccccc2CCc2ccccc21	0	0	0	0	22µM
O=C1NC(c2cn(-c3ccccc3)nc2-c2cccs2)C(C(=O)c2cccnc2)C(O)(C(F)(F)F)N1 (centres undefined)	0	0	0	0	?
SMILES	Luc counter	Lamin A splicing	PNC assembly inh	HPGD inh	ALDH1A1 inh
Cc1nc(SCC(=O)c2cccs2)c2oc3ccccc3c2n1	0	?	0	13µM	0
O=C(CSc1nc2c(sc3ccccc32)c(=O)n1-c1ccccc1)NCc1ccco1	0	?	?	0	11µM
Cc1cccc(NC(=O)c2cc(-c3ccc4c(c3)OCCO4)on2)c1	-	0	-	-	-
CC(=O)c1ccc(N2CCN(C(=O)c3ccco3)CC2)c(F)c1	0	0	0	16µM	3.5µM
Cc1ccc(CN(Cc2cccnc2)C(=O)CN2C(=O)COc3ccccc32)o1	0	0	0	0	28µM
COc1ccc(C(=O)N2CCC3(CCN(Cc4ccccc4OC)CC3)CC2)cc1	0	-	-	0	0
Cc1nc(NCCO)c2nnn(Cc3ccccc3F)c2n1	0	0	-92.6	0	?
Cc1ccc(-n2ncc3c(NCCCn4ccnc4)ncnc32)cc1	-	0	-	-	-
COc1ccc(Oc2nc3c(c(=O)n(C)c(=O)n3C)n2Cc2ccc(Cl)cc2Cl)cc1	-	0	-	-	-
O=C(Nc1cc(F)ccc1F)c1ccc(CN2CC(=O)N3CCCCC3C2=O)cc1 (centres undefined)	-	0	-	-	-
N#CC1(c2ccc(NC(=O)c3ccccc3)cc2)CCCC1	?	0	?	0	4.47µM
Cc1ccc(Nc2cc(C)nc3nc(C)nn23)c(C)c1	0	0	0	0	0
Cc1ccc([N+](=O)[O-])cc1NC(=O)CN1CCCCC1	0	0[0.0737 µM]	0	0	0
CC(C)c1ccc2c(c1)CC[C@H]1[C@@](C)(CN)CCC[C@@]21C	0[7.66 µM]	-	-	0	0[13.5 µM]
Cc1ccc(S(=O)(=O)Nc2cccc(-c3cn4ccsc4n3)c2)cc1	0	?	0	0	16µM
CO[C@H]1COC(=O)[C@@H](Cc2ccccc2)NC(=O)[C@@H](C)COC(=O)C/C=C\[C@@H]1C	-	-	-	-	0[13.5 µM]
CC1CCCN(S(=O)(=O)c2ccc(S(=O)(=O)NC(C)c3cccs3)cc2)C1 (centres undefined)	0	?	?	0	38µM
COc1ccc(C)cc1NC(=O)CSc1nc(=O)n(Cc2ccccn2)c2c1CCC2	-	0	-	-	-
CS(=O)(=O)N1CCC2(CCCN(c3cccc(-c4ccccc4)c3)C2)CC1	0	-	-	0	0
Nc1c(N=Nc2ccc(-c3ccc(N=Nc4cc(S(=O)(=O)O)c5ccccc5c4N)cc3)cc2)cc(S(=O)(=O)O)c2ccccc12	?	-	-	15.8µM	25.1µM
COc1ccccc1CN1C(=O)CN(C2CCCCCC2)C(=O)C1c1ccc(C)cc1 (centres undefined)	-	0	-	-	-
Cc1ccc(S(C)(=O)=O)cc1S(=O)(=O)Nc1cccc(Cl)c1	0	0	-112	0	0
CC(C)C(NC(=O)CSCc1ccc([N+](=O)[O-])cc1)C(C)C	0	?	0	10µM	0
COC(=O)c1c(-c2cccc(C)c2)csc1N	0	0	0	0	0
COc1ccc(C)cc1NS(=O)(=O)c1cccc2nonc12	0	0	0	0	14.1µM
SMILES	Luc counter	Lamin A splicing	PNC assembly inh	HPGD inh	ALDH1A1 inh
CC(C)NC(=S)NC(=O)c1ccc(Cl)cc1Cl	0	0	0	0	?
CC(C)OC(=O)c1cccc(-c2ccc(C=O)o2)c1	0	0	-108	0	6.3µM
O=C(NCC1CCCO1)/C(=C/c1cn(-c2ccccc2)nc1-c1cccnc1)NC(=O)c1ccccc1 (centres undefined)	0	0	-	-	0.56µM
Cc1[nH][nH]c(=O)c1C(c1c(C)[nH][nH]c1=O)c1cn(Cc2cccc3ccccc23)c2ccccc12	0	0	0	0	0.316µM
Cn1c(=O)c2c(c3ccccc31)OC(C)(C)CC2	0	?	0	?	0
COC(=O)c1c(-c2ccccc2Cl)noc1/C=C/N(C)C	0	0	-	-	1.3µM
O=C(O)c1ccc(N2C(=O)c3cccc(Oc4ccc(Cl)cc4)c3C2=O)cc1	0	0	0	1.4µM	0
COc1cc(OC)cc(-c2n[nH]c(=S)n2-c2ccc3c(c2)OCO3)c1	0	0	-104	25µM	0
CC1(C)CC(=O)C=C(Nc2cc(-c3ccccc3)[nH]n2)C1	0	0	0	0	4.5µM
